Assay results from PubChem BioAssay (EPA / NIEHS).
Calls of active or inactive are those of the source. Rule for the calls: active = hit-call score of the fitted dose curve at least 0.9, where 1 is the maximum; inactive = score below 0.9.

Key:
[1] = read-out: Macrophage colony-stimulating factor (MCSF), CSF1 (gene 1435); assay: BSK_hDFCGF_MCSF: BioMAP Diversity Plus: hDFCGF Assay for Macrophage colony-stimulating factor (MCSF) Biomarker Activity (AID 2283060); conditions: primary human foreskin fibroblasts; actives raise or lower the signal
Outline: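 fibroblasts (human foreskin, primary), 24 h post-dose; M-CSF by ELISA; bidirectional fit, DMSO = baseline.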

[2] = BSK_hDFCGF_SRB: Viability Assessment in the BioMAP Diversity Plus: hDFCGF Assay (AID 2283061); conditions: primary human foreskin fibroblasts;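 note: cells exposed to compound for 24 h before the read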
Outline: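 SRB-based viability read on primary human skin fibroblasts at 24 h: TCA fixation, 0.1% dye, 560 nm. Gain or loss of signal is fitted against the DMSO negative control.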

[3] = read-out: TIMP metallopeptidase inhibitor 1 (TIMP1), TIMP1 (gene 7076); assay: BSK_hDFCGF_TIMP1: BioMAP Diversity Plus: hDFCGF Assay for TIMP metallopeptidase inhibitor 1 (TIMP1) Biomarker Activity (AID 2283062); conditions: primary human foreskin fibroblasts; actives raise or lower the signal
Outline: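 Bidirectional curve fitting against DMSO baseline yielded this endpoint, based on ELISA detection of TIMP-1 in primary human foreskin fibroblasts exposed to compound for 24 h.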

[4] = read-out: Monokine induced gamma interferon (MIG), CXCL9 (gene 4283); assay: BSK_hDFCGF_MIG: BioMAP Diversity Plus: hDFCGF Assay for Monokine induced gamma interferon (MIG) Biomarker Activity (AID 2283063); conditions: primary human foreskin fibroblasts; actives raise or lower the signal
Outline: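 Endpoint derived by bidirectional fitting relative to DMSO; MIG quantified via ELISA in primary human foreskin fibroblasts harvested 24 h after dosing.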

[5] = read-out: Matrix Metallopeptidase 1 (MMP1), MMP1 (gene 4312); assay: BSK_hDFCGF_MMP1: BioMAP Diversity Plus: hDFCGF Assay for Matrix Metallopeptidase 1 (MMP1) Biomarker Activity (AID 2283064); conditions: primary human foreskin fibroblasts; actives raise or lower the signal
Outline: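 Primary human foreskin fibroblasts exposed to chemicals for 24 h; MMP1 measured by ELISA. Cytotoxicity tracked by SRB staining in parallel cultures; bidirectional fit relative to DMSO.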

[6] = read-out: Vascular cell adhesion molecule 1 (VCAM1), VCAM1 (gene 7412); assay: BSK_hDFCGF_VCAM1: BioMAP Diversity Plus: hDFCGF Assay for Vascular cell adhesion molecule 1 (VCAM1) Biomarker Activity (AID 2283065); conditions: primary human foreskin fibroblasts; actives raise or lower the signal
Outline: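 Measured after 24 h chemical treatment of primary human skin fibroblasts, VCAM-1 was detected by ELISA and concentration-response analysed in both directions versus DMSO vehicle.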

[7] = read-out: Plasminogen activator inhibitor-1 (PAI1), SERPINE1 (gene 5054); assay: BSK_hDFCGF_PAI1: BioMAP Diversity Plus: hDFCGF Assay for Plasminogen activator inhibitor-1 (PAI1) Biomarker Activity (AID 2283066); conditions: primary human foreskin fibroblasts; actives raise or lower the signal
Outline: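 Primary dermal fibroblasts (human foreskin), hDFCGF system; compound 24 h; PAI-1 by ELISA; bidirectional fit vs DMSO control.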

[8] = read-out: Intercellular Adhesion Molecule 1 (ICAM1), ICAM1 (gene 3383); assay: BSK_KF3CT_ICAM1: BioMAP Diversity Plus: KF3CT Assay for Intercellular Adhesion Molecule 1 (ICAM1) Biomarker Activity (AID 2283067); conditions: primary human keratinocytes with fibroblasts; actives raise or lower the signal
Outline: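 Bidirectional curve fitting against a DMSO baseline was applied to ICAM-1 ELISA signal from primary human skin co-cultures harvested 24 h after treatment, with SRB staining of parallel wells for overt cytotoxicity.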

[9] = read-out: Interferon-gamma inducible Protein 10 (IP10), CXCL10 (gene 3627); assay: BSK_KF3CT_IP10: BioMAP Diversity Plus: KF3CT Assay for Interferon-gamma inducible Protein 10 (IP10) Biomarker Activity (AID 2283068); conditions: primary human keratinocytes with fibroblasts; actives raise or lower the signal
Outline: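 In a primary skin co-culture of keratinocytes and fibroblasts, IP-10 is quantified by ELISA at 24 h after dosing. SRB staining of parallel wells monitors overt toxicity. Curves are fitted both directions against DMSO.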

[10] = BSK_KF3CT_SRB: Viability Assessment in the BioMAP Diversity Plus: KF3CT Assay (AID 2283069); conditions: primary human keratinocytes with fibroblasts;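 note: total protein by sulforhodamine B staining as a cytotoxicity measure; read 24 h after compound addition; fitted for both signal gain and loss against DMSO baseline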
Outline: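 Human keratinocyte and foreskin fibroblast co-culture exposed to chemical for 24 h. Total protein measured in parallel cultures by 0.1% sulforhodamine B staining after 10% TCA fixation, read at 560 nm; bidirectional fit relative to DMSO.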

Measured: AC50

O=C(O)C(F)(F)C(F)(F)C(F)(F)F
inactive: all assays above

O=C(O)C(F)(F)C(F)(F)OC(F)(F)F
inactive: all assays above

FC(F)(F)C(F)(F)CNCC(F)(F)C(F)(F)F
inactive: all assays above

C#C[C@]1(O)CC[C@H]2[C@@H]3CCc4cc(OC)ccc4[C@H]3CC[C@@]21C
active: [7] 16 nM
inactive: all other assays above

FC(F)(F)C(F)(F)C(F)(F)C(F)(F)C(F)(F)C(F)(F)CCS
inactive: all assays above

O=C(O)C(F)(F)C(F)(F)C(F)F
inactive: all assays above
